The source of these data is PubChem BioAssay (NCATS).

Inconclusive results are not listed. The source made the active and inactive calls. Unless noted, calls come from the whole dose curve; as a rule, active = well fitted curve in the direction sought with a large enough effect; inconclusive = small, poorly fitted or top-dose-only effect, or another doubt; inactive = no such curve, though single readings can be large; an effect the other way counts as inactive or inconclusive.

The nature of the first assay: qHTS profiling for inhibitors of Plasmodium falciparum (HB3) proliferation (AID 743324).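 Note: 100% = DMSO vehicle wells and 0% = artemisinin-treated control wells.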 Conditions: Plasmodium falciparum HB3 blood-stage proliferation; at 28.7 µM (top of the series). The method in brief:
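P. falciparum HB3 grown in erythrocytes (0.3% parasitemia, 2.5% hematocrit final) with compound for 72 h at 37 C, 5% CO2. Parasite DNA detected by SYBR Green after saponin/triton lysis overnight; normalized to 0.29 uM artemisinin and DMSO.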
Background: qHTS replaces the single test concentration by a dilution series.
In the case of `COCC(=O)O[C@]1(CCN(C)CCCc2nc3ccccc3[nH]2)CCc2cc(F)ccc2[C@@H]1C(C)C`, the remaining proliferation (% of control), lower = more inhibition is -1.39%.
Regarding `Nc1ncn([C@@H]2O[C@H](CO)[C@@H](O)[C@H]2O)c(=O)n1`, the remaining proliferation (% of control), lower = more inhibition was determined as 137%.
On the same count and under the same terms, under `CN1C[C@H](C(=O)N[C@]2(C)O[C@@]3(O)[C@@H]4CCCN4C(=O)[C@H](Cc4ccccc4)N3C2=O)C[C@@H]2c3cccc4[nH]cc(c34)C[C@H]21` stands -1.27%; under `CNCCC(Oc1ccccc1OC)c1ccccc1` (configuration not stated), 91.8%.

The next assay in a line: qHTS profiling of the MIPE4 collection as inhibitors of Plasmodium falciparum (3D7) proliferation (AID 743344; call rule not given here;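 note: scaled between DMSO vehicle wells and 0.29 µM artemisinin as full inhibition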). Conditions: P. falciparum 3D7 in erythrocytes, SYBR Green DNA fluorescence, 72 h; at 28.5 µM (top of the series). The method in brief:
(§1)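 Erythrocytes infected with P. falciparum (0.3% parasitemia, 2.5% hematocrit) incubated with compounds 72 h at 37 C, 5% CO2. Lysis with saponin/Triton buffer containing SYBR Green I, overnight at room temperature in the dark; DNA fluorescence (485/535 nm) normalised to 0.29 uM artemisinin and DMSO.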
Take `CC(C)COCC(CN(Cc1ccccc1)c1ccccc1)N1CCCC1` (configuration not stated): the parasite growth, % of DMSO control was 5.43%.
The molecule `O=C1NCN(c2ccccc2)C12CCN(CCCC(c1ccc(F)cc1)c1ccc(F)cc1)CC2` gave a parasite growth, % of DMSO control of 5.05%.
`CN1C[C@H](C(=O)N[C@]2(C)O[C@@]3(O)[C@@H]4CCCN4C(=O)[C@H](Cc4ccccc4)N3C2=O)C[C@@H]2c3cccc4[nH]cc(c34)C[C@H]21` had a parasite growth, % of DMSO control of 5.44%.

The nature of another assay: qHTS profiling of the MIPE4 collection as inhibitors of Plasmodium falciparum (DD2) proliferation (AID 743345; call rule not given here). Conditions: P. falciparum Dd2 in erythrocytes, SYBR Green DNA, 72 h; at 28.5 µM (top of the series). A digest of the protocol:
as §1
Consider `CC(C)COCC(CN(Cc1ccccc1)c1ccccc1)N1CCCC1` (configuration not stated), for which the parasite growth remaining, % of DMSO control (lower = more inhibition) was found to be 7.8%.
On the same count and under the same terms, under `O=C1NCN(c2ccccc2)C12CCN(CCCC(c1ccc(F)cc1)c1ccc(F)cc1)CC2` stands 9.4%; under `CN1C[C@H](C(=O)N[C@]2(C)O[C@@]3(O)[C@@H]4CCCN4C(=O)[C@H](Cc4ccccc4)N3C2=O)C[C@@H]2c3cccc4[nH]cc(c34)C[C@H]21`, 7.94%.

Another assay in a line: qHTS profiling of the MIPE4 collection as inhibitors of Plasmodium falciparum (DD2) proliferation (Rep 2) (AID 743346; call rule not given here). Conditions: P. falciparum Dd2 in erythrocytes, SYBR Green DNA, 72 h; at 28.5 µM (top of the series). The method in brief: as §1
In the case of `CC(C)COCC(CN(Cc1ccccc1)c1ccccc1)N1CCCC1` (configuration not stated), the parasite growth, % of control (lower = inhibition) stood at 16%.
`O=C1NCN(c2ccccc2)C12CCN(CCCC(c1ccc(F)cc1)c1ccc(F)cc1)CC2` had a parasite growth, % of control (lower = inhibition) of 11.8%.
On the same count and under the same terms, as for `CN1C[C@H](C(=O)N[C@]2(C)O[C@@]3(O)[C@@H]4CCCN4C(=O)[C@H](Cc4ccccc4)N3C2=O)C[C@@H]2c3cccc4[nH]cc(c34)C[C@H]21`, the figure is 11.7%.

A short description of the next assay: qHTS profiling of the MIPE4 collection as inhibitors of Plasmodium falciparum (HB3) proliferation (AID 743347; call rule not given here;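 note: plate controls were DMSO vehicle wells for no effect and artemisinin wells for full effect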). Conditions: P. falciparum HB3 in erythrocytes, SYBR Green DNA, 72 h; at 28.5 µM (top of the series). The method in brief: as §1
`CC(C)COCC(CN(Cc1ccccc1)c1ccccc1)N1CCCC1` (configuration not stated) had a growth, % of control of 2.98%.
On the same count and under the same terms, as for `O=C1NCN(c2ccccc2)C12CCN(CCCC(c1ccc(F)cc1)c1ccc(F)cc1)CC2`, the figure is 4.02%; as for `CN1C[C@H](C(=O)N[C@]2(C)O[C@@]3(O)[C@@H]4CCCN4C(=O)[C@H](Cc4ccccc4)N3C2=O)C[C@@H]2c3cccc4[nH]cc(c34)C[C@H]21`, 5.6%.

Another assay in a line: qHTS assay for measurement of the activity of small molecule inhibitors on Zika virus induced Caspase-3 activity in human iPSC derived neural progenitor cells (hNPCs) (AID 1224857). Note: % of control where 0% means no effect; nearly all actives have a fitted effect of over 65% in size. Conditions: hNPCs ZIKV-induced caspase-3/7, Caspase-Glo luminescence, 6 h; series mostly up to 45.7 µM. A digest of the protocol:
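Caspase-3/7 induction by a 6-hour ZIKV infection was quantified with a luminescent Caspase-Glo 3/7 reagent incubated 30 minutes at room temperature. Compounds were preincubated with hNPCs for 1 hour; inhibition was calculated against uninfected and infected control wells.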
`C[C@]12C=CC(=O)C=C1CC[C@H]1[C@@H]3C[C@@H](O)[C@](O)(C(=O)CO)[C@@]3(C)C[C@H](O)[C@@]12F`: the result was inactive.
On the same count and under the same terms, as for `Cc1nc2ccccn2c(=O)c1CCN1CCC(C(=O)c2ccc(F)cc2)CC1`, the entry is “inactive”; as for `C(=C\c1ccccc1)/CN1CCN(C(c2ccccc2)c2ccccc2)CC1`, “inactive”.
Still for that read-out and setting: under `Cc1ccc(=O)n(-c2ccccc2)c1` stands “inactive”; under `CN(C)CC/C=C1\c2ccccc2COc2ccccc21`, “inactive”.
On the same count and under the same terms, under `C[C@]12CCC(=O)C=C1CC[C@@H]1[C@@H]2C(=O)C[C@@]2(C)[C@H]1CC[C@]2(O)C(=O)CO` stands “inactive”.
As to `NC(=O)N1c2ccccc2C=Cc2ccccc21`, the call was inactive.
Take `C[C@@H](O)[C@H]1C(=O)N2C(C(=O)O)=C(SCCN=CN)C[C@H]12`: the call was inactive.
Still for that read-out and setting: under `NC(=O)c1ncn([C@@H]2O[C@H](CO)[C@@H](O)[C@H]2O)c1O` stands “inactive”.
Same read-out and setting: as for `OCCN1CCN(CC/C=C2/c3ccccc3Sc3ccc(C(F)(F)F)cc32)CC1`, the entry is “inactive”; as for `O=C(O)CN(CCN(CC(=O)O)CC(=O)O)CCN(CC(=O)O)CC(=O)O`, “inactive”.
The same measure, in the same setting: under `COc1cc(Cc2cnc(N)nc2N)cc(OC)c1OC` stands “inactive”; under `COCC(=O)O[C@]1(CCN(C)CCCc2nc3ccccc3[nH]2)CCc2cc(F)ccc2[C@@H]1C(C)C`, “inactive”.
Regarding `CN1C(=O)CC[C@H]1c1cccnc1`, the outcome was inactive.
On the same count and under the same terms, under `CCn1nc(C(=O)O)c(=O)c2cc3c(cc21)OCO3` stands “inactive”.
Still for that read-out and setting: under `CCO/C([O-])=N/c1c[n+](N2CCOCC2)no1` stands “inactive”.
Still for that read-out and setting: as for `CC(C)COCC(CN(Cc1ccccc1)c1ccccc1)N1CCCC1` (configuration not stated), the entry is “inactive”; as for `O=C(O)CCCCCCCC(=O)O`, “inactive”; as for `O=C1NCN(c2ccccc2)C12CCN(CCCC(c1ccc(F)cc1)c1ccc(F)cc1)CC2`, “inactive”.
Consider `O=c1[nH]c(=O)n([C@H]2C[C@H](O)[C@@H](CO)O2)cc1Br`, for which the result was inactive.
Regarding `CC(=O)Nc1nnc(S(N)(=O)=O)s1`, the outcome was inactive.
`COC(=O)[C@H]1[C@H]2C[C@@H]3c4[nH]c5cc(OC)ccc5c4CCN3C[C@H]2C[C@@H](OC(=O)c2cc(OC)c(OC)c(OC)c2)[C@@H]1OC`: the outcome was inactive.
For the molecule `NC(=Nc1ccccc1)Nc1ccccc1`, the outcome was inactive.
With `COc1ccc(CN(CCN(C)C)c2ccccn2)cc1`, the molecule was called inactive.
As to `Cc1ccc(S(=O)(=O)NC(=O)NN2CCCCCC2)cc1`, the result was inactive.
On the same count and under the same terms, under `NC/C=C/C(=O)O` stands “inactive”.
